The results in this text go back to the supplement of paper PMC10849652.

Of roughly 8,800 targets only a part is listed; those with a hit were picked by preference. About 0.5% of all pairs of compound and target were hits. Values without a mark were called inactive.

UniProt Q9NXJ5, sequence (Q9NXJ5 whole entry, looked up): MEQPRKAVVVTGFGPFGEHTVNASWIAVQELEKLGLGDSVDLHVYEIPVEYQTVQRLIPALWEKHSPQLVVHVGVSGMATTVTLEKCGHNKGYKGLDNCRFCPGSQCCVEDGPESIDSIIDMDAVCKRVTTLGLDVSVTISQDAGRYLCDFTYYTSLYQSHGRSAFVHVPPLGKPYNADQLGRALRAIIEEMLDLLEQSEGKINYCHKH
UniProt P35236, sequence (P35236 whole entry, looked up): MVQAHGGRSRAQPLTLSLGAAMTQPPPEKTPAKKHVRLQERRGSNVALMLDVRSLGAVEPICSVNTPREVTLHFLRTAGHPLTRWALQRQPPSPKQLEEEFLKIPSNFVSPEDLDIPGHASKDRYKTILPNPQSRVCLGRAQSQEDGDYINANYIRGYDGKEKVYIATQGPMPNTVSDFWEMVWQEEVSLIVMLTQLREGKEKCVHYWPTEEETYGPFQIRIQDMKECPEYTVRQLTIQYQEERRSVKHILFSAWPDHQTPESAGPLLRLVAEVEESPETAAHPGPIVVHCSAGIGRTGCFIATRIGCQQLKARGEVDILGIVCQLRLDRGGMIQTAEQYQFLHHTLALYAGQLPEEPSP
UniProt Q8N4L2, sequence (Q8N4L2 whole entry, looked up): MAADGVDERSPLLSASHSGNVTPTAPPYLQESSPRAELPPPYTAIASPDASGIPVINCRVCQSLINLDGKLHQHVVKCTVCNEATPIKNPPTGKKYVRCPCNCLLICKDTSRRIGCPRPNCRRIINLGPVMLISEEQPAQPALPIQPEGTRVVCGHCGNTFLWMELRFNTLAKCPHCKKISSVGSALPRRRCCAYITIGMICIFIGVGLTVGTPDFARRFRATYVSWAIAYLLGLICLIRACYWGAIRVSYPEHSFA
UniProt Q13362, sequence (Q13362 whole entry, looked up): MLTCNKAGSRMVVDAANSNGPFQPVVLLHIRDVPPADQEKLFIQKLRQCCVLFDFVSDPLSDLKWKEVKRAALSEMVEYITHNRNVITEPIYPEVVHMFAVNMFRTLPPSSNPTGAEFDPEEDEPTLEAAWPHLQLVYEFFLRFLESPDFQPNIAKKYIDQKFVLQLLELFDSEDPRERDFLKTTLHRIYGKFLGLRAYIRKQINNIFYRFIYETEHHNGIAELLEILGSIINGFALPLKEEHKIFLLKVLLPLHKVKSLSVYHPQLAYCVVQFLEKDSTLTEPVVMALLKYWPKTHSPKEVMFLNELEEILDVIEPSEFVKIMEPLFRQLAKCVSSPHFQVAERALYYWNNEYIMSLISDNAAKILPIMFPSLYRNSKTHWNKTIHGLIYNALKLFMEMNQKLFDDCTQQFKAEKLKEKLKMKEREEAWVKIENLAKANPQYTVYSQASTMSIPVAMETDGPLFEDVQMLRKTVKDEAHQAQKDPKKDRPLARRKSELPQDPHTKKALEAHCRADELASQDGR
UniProt O00264, sequence (O00264 whole entry, looked up): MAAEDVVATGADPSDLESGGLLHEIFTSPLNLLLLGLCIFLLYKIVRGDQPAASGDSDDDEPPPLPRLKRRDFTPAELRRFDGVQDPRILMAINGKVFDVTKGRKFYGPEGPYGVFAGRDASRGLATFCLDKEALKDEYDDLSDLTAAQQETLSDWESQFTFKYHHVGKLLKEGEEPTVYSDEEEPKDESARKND
UniProt Q96I23, sequence (Q96I23 whole entry, looked up): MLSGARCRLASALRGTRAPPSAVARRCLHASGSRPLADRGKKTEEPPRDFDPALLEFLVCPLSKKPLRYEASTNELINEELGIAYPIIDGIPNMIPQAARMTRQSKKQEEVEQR
UniProt Q8N8N7, sequence (Q8N8N7 whole entry, looked up): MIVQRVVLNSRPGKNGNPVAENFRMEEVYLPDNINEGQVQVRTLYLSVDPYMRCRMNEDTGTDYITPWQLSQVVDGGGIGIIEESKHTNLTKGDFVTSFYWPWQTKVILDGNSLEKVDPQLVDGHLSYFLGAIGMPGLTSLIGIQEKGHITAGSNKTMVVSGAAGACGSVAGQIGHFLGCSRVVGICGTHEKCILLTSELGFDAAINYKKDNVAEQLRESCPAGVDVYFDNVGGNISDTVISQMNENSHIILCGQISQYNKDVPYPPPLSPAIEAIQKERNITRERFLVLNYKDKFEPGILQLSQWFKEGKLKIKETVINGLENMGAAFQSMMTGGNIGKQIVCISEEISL
UniProt Q15054, sequence (Q15054 whole entry, looked up): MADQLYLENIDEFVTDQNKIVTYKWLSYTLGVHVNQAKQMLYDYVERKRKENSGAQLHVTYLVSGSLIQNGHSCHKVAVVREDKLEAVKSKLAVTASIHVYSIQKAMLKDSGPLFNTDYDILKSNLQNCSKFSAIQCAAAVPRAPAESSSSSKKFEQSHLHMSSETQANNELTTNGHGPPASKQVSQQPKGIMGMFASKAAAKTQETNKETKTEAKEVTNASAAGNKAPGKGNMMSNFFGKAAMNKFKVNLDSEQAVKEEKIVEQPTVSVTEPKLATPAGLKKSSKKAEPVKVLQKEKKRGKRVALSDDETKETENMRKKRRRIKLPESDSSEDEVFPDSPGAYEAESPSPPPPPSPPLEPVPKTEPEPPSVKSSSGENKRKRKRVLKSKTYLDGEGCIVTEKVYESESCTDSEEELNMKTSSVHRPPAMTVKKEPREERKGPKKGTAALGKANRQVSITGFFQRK
UniProt Q9H939, sequence (Q9H939 whole entry, looked up): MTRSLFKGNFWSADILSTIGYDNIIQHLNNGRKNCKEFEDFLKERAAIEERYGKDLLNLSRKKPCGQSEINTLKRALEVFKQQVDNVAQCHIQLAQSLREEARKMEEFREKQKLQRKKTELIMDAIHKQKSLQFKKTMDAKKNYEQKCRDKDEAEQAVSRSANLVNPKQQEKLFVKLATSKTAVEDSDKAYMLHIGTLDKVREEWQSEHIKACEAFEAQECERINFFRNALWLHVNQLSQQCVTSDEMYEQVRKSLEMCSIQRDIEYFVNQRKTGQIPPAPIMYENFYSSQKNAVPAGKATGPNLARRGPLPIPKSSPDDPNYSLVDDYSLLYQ
UniProt P49643, sequence (P49643 whole entry, looked up): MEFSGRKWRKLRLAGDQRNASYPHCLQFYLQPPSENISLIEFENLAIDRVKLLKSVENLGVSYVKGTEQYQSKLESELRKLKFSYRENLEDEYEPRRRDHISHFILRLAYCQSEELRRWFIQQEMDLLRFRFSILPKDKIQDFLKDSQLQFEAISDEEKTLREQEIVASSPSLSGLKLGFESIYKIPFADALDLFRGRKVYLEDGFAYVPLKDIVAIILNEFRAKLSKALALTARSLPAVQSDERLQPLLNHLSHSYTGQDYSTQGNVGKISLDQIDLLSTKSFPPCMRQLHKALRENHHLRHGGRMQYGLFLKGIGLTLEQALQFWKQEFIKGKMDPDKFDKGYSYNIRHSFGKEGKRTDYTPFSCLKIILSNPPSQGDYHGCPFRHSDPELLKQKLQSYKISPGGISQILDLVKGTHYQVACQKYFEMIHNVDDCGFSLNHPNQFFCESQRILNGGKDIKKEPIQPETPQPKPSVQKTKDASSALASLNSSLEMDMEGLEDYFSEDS
UniProt Q96S99, sequence (Q96S99 whole entry, looked up): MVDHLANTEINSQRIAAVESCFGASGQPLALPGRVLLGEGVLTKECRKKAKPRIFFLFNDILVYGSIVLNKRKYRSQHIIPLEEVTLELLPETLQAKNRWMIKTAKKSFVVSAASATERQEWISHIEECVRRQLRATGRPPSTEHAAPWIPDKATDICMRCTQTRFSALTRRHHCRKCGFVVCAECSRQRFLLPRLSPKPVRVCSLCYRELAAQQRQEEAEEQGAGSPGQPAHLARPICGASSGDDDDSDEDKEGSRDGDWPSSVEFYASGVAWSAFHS
UniProt O60927, sequence (O60927 whole entry, looked up): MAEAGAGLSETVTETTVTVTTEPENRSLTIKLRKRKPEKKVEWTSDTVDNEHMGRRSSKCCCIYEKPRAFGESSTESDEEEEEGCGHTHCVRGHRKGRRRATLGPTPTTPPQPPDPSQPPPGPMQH
UniProt Q9BZE2, sequence (Q9BZE2 whole entry, looked up): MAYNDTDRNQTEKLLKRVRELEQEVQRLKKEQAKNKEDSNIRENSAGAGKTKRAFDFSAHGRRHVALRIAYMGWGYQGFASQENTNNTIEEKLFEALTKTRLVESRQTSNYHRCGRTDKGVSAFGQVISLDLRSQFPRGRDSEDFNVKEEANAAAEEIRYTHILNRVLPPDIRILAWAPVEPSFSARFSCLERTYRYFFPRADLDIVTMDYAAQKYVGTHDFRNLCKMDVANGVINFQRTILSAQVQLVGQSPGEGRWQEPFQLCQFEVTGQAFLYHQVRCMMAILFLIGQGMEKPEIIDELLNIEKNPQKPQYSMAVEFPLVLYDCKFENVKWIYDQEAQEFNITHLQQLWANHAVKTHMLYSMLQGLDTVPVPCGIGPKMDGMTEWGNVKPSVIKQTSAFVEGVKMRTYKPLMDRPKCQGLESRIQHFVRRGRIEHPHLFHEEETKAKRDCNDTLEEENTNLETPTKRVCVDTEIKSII
UniProt P41219, sequence (P41219 whole entry, looked up): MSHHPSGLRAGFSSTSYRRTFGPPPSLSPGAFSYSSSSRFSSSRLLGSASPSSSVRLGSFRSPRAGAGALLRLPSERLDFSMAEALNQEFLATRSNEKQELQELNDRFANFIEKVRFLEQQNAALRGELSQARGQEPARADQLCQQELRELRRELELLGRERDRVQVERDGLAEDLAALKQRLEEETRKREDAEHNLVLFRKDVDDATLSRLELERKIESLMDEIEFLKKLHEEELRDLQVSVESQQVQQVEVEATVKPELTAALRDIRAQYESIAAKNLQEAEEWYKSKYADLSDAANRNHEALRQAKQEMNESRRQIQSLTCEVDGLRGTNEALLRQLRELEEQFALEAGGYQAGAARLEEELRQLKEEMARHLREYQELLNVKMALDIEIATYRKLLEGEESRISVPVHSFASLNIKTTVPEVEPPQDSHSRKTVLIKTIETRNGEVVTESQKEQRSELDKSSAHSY
UniProt Q9UHV9, sequence (Q9UHV9 whole entry, looked up): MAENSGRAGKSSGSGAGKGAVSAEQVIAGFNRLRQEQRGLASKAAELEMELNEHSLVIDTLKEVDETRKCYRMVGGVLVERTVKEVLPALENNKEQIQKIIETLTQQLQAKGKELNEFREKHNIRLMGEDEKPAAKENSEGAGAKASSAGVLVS

Compound in the assay: Cn1cncc1[C@@](N)(c1ccc(Cl)cc1)c1ccc2c(c1)c(-c1cccc(Cl)c1)cc(=O)n2C [tipifarnib]
In words: log2 fold change, soluble protein after heating vs DMSO (PISA); higher = thermal stabilisation; K562 lysate, 10 uM; active = over 0.2 and 3.5 SD of the protein, either way, in both replicates (recomputed). A digest of the protocol:
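Dounce homogenisation of K562 pellets in PBS pH 7.4 with 1 mM MgCl2 produced a crude extract, used at 1 mg/mL protein. Exposure to 10 μM compound lasted 30 min, and aliquots were then heated for 3 min across 48°C-58°C, pooled and brought to 0.5% NP-40 at 4°C. The supernatant after 21,000xg for 90 min was quantified by TMTpro 16plex LC-MS/MS with channel sums equalised. Duplicate values are given as log-two fold change in thermal stability relative to solvent controls.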
On to PRRC2A (UniProt P48634), for which the log2 fold change was -0.036.

For PSMB9 (UniProt P28065), the log2 fold change is 0.024.

With PRKAR2A (UniProt P13861), the log2 fold change was 0.025. PLEKHF1 (UniProt Q96S99): the log2 fold change was -0.012. With QKI (UniProt Q96PU8), the log2 fold change is -0.024. The value for PGRMC1 (UniProt O00264) was 0.003; that for PYURF (UniProt Q96I23) was -0.009; that for PRKAB2 (UniProt O43741) was -0.031.

As to PHKA1 (UniProt P46020), the log2 fold change was -0.021. The value for PUS1 (UniProt Q9Y606) was 0.018. In the case of POC5 (UniProt Q8NA72), the log2 fold change is 0.005. Regarding PELO (UniProt Q9BRX2), the log2 fold change is 0.007. With PPIL2 (UniProt Q13356), the log2 fold change is -0.038. The value for PUM1 isoform 3 (UniProt Q14671) was -0.057; that for PTPN7 isoform 3 (UniProt P35236) was 0.054.

Turning to PDCD6IP isoform 2 (UniProt Q8WUM4), the log2 fold change was 0.016. As for PRPH isoform 2 (UniProt P41219), the log2 fold change was -0.02. The value for PIR (UniProt O00625) was 0.005; that for PTGR2 (UniProt Q8N8N7) was 0.034; that for PPP2R5C isoform 5 (UniProt Q13362) was 0.074. As to PFKFB3 isoform 4 (UniProt Q16875), the log2 fold change was 0.01. With PFDN2 (UniProt Q9UHV9), the log2 fold change was 0. Consider PPFIA2 (UniProt O75334), for which the log2 fold change was -0.029. For PCYT1B (UniProt Q9Y5K3), the log2 fold change is 0.047.

Consider PPP1R11 (UniProt O60927), for which the log2 fold change was -0.001. With PMS2 (UniProt P54278), the log2 fold change was -0.078. Take PLXNB2 (UniProt O15031): the log2 fold change was -0.017.

In the case of PUS3 (UniProt Q9BZE2), the log2 fold change is -0.007.

PSTPIP2 (UniProt Q9H939): the log2 fold change is -0.008. Turning to PGPEP1 (UniProt Q9NXJ5), the log2 fold change was -0.006. As for PTPN6 isoform 4 (UniProt P29350), the log2 fold change is 0.055. To PDE2A (UniProt O00408) belongs 0.042; to PPIL3 (UniProt Q9H2H8), -0.028; to PI4K2B (UniProt Q8TCG2), -0.036. Take PRIM2 (UniProt P49643): the log2 fold change is -0.037.

On to PFN1 (UniProt P07737), for which the log2 fold change is 0.03. In the case of PIP4P2 (UniProt Q8N4L2), the log2 fold change is -0.148. For the target PLEKHO2 (UniProt Q8TD55), the log2 fold change was -0.192. POLD3 (UniProt Q15054): the log2 fold change is 0.002.
